Experimental data from PubChem BioAssay (NCATS).
A number with no mark means an inactive call. The source made the active and inactive calls. Calls come from the whole dose curve; as a rule, active = well fitted curve in the direction sought with a large enough effect; inconclusive = small, poorly fitted or top-dose-only effect, or effect the other way, or another doubt; inactive = no such curve, though single readings can be large or run the other way.

Test: qHTS of Nrf2 Activators: LOPAC Validation (AID 624149); note: 0% is about no effect
Conditions: Nrf2/ARE reporter cell assay; series mostly up to 46.1 µM; activation: at the top concentration
How it was run: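 Cells (AREc32_Fluc) are plated at 1000 per well in OPTI-MEM containing 5% FBS and left overnight. Compounds are pinned in and incubated 24 hr at 37 deg C, and firefly luciferase is detected with Steady-Glo.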

| SMILES | activation [%] | outcome |
| --- | --- | --- |
| COC(=O)C1=C(C)NC(C)=C(C(=O)OC)C1c1ccccc1[N+](=O)[O-] | -0.149 |  |
| CC[C@H]1CN2CCc3cc(OC)c(OC)cc3[C@@H]2C[C@@H]1C[C@H]1NCCc2cc(OC)c(OC)cc21 | 0.624 |  |
| CC(C)(C)c1onc(OCP(=O)(O)O)c1CC(N)C(=O)O (stereo not drawn) |  | inactive |
| CN(C)CC[C@@H](c1ccc(Cl)cc1)c1ccccn1 | -1.97 |  |
| NC(=O)c1ncn([C@@H]2O[C@H](CO)[C@@H](O)[C@H]2O)n1 | -1.63 |  |
| CCN(CC)CCCC(C)Nc1c2ccc(Cl)cc2nc2ccc(OC)cc12 (stereo not drawn) | 15.7 |  |
| CN1CCN(C2Cc3ccccc3Sc3ccc(Cl)cc32)CC1 (stereo not drawn) | 5.8 |  |
| CC(CN1c2ccccc2Sc2ccccc21)N(C)C (stereo not drawn) | 1.31 |  |
| CC(=O)OCC(=O)[C@@]1(O)CC[C@H]2[C@@H]3CCC4=CC(=O)CC[C@]4(C)[C@H]3C(=O)C[C@@]21C | -2.31 |  |
| CC1=C(/C=C/C(C)=C/C=C/C(C)=C/C(=O)O)C(C)(C)CCC1 | -1.78 |  |
| COCCOC(=O)C1=C(C)NC(C)=C(C(=O)OC/C=C/c2ccccc2)C1c1cccc([N+](=O)[O-])c1 (stereo not drawn) | 1.02 |  |
| CCCn1cnc2c1c(=O)n(CCCCC(C)=O)c(=O)n2C | -2.23 |  |
| C#CCN(C)Cc1ccccc1 | -1.05 |  |
| CC(C)C(=O)c1c(C(C)C)nn2ccccc12 | -2.06 |  |
| CC(C)(C)[C@]1(O)CCN2C[C@H]3c4ccccc4CCc4cccc(c43)[C@@H]2C1 |  | inactive |
| CN(C)CCOC(C)(c1ccccc1)c1ccccn1 (stereo not drawn) | -1.94 |  |
| NC(N)=NCCC[C@H](N)C(=O)O | -2.1 |  |
| CC(C)(C(=O)O)c1ccc(C(O)CCCN2CCC(C(O)(c3ccccc3)c3ccccc3)CC2)cc1 (stereo not drawn) | -1.2 |  |
